Experimental findings from the supplement of paper PMC10037445 are described below.

Where “and” joins values, the source holds several entries; their conditions need not be identical. Equal values may be shown once. Whole data set: some 2,900 compounds, median “NF-kB SEAP reporter activity, fold change vs agonist alone” near 0.99, cut for the highest 2% near 2.6. The sample as a whole holds a higher share of the highest values than the screen did.

Assay [1] has as its system RAW-Dual. In words: NF-kB SEAP reporter activity, fold change vs agonist alone; higher = enhanced NF-kB activity. The conditions noted are these: library stock concentration (final ~1000-fold dilution): 10 mM. The method, boiled down: (§1)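 Cytotoxic wells were those whose IncuCyte confluency was below 70% of agonist controls in both mask sets. The cells were RAW-Dual macrophages at 50,000 cells/well in DMEM on 384-well plates, dosed with 50 nL of library stock by pin tool, stimulated with a PRR agonist 1 h later, and kept at 37 °C, 5% CO2 for 20 hours. IRF and NF-κB reporter activity, as fold change over agonist-alone wells, came from supernatant read by QuantiLuc luminescence and QuantiBlue absorbance, respectively.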

Assay [2] deals with RAW-Dual. The assay can be described thus: NF-kB SEAP reporter activity, fold change vs agonist alone; cytotoxicity flag (confluency mask): not cytotoxic; higher = enhanced NF-kB activity. Put shortly: as §1
For assay [3], the system named is RAW-Dual. In words: NF-kB SEAP reporter activity, fold change vs agonist alone; cytotoxicity flag (confluency mask): cytotoxic (confluency <70% of control); higher = enhanced NF-kB activity. Put shortly:
as §1

[4] abbreviates: cytotoxicity flag (confluency mask): not cytotoxic, agonist: Imiquimod (TLR7) […].
Setting [5] is: cytotoxicity flag (confluency mask): not cytotoxic, agonist: MPLA (TLR4) […].
The mark [6] stands for this setting: agonist: ODN 1826 (TLR9) 0.5 ug/mL.
Setting [7] is: agonist: Pam2CSK4 (TLR2/6) 0.1 ug/mL.
[8] abbreviates: agonist: Pam3CSK4 (TLR2/1) 0.1 ug/mL.
Where [9] appears, read: cytotoxicity flag (confluency mask): cytotoxic (confluency <70% of control), agonist: Imiquimod (TLR7) […].
Setting [10] is: cytotoxicity flag (confluency mask): cytotoxic (confluency <70% of control), agonist: MPLA (TLR4) […].

For `CCCCCCCCCCCC(CC1OC(=O)C1CCCCCC)OC(=O)C(CC(C)C)NC=O` (configuration not stated), the “NF-kB SEAP reporter activity” value worked out at 0.823 in assay [1] (setting [4]) and 0.902 in assay [1] (setting [5]).
Consider `CCCCCCCCCCCC(CC1OC(=O)C1CCCCCC)OC(=O)C(CC(C)C)NC=O` (configuration not stated) (library stock concentration (final ~1000-fold dilution): 10 mM), for which the “NF-kB SEAP reporter activity” value turned out to be 1.07 in assay [2] (agonist: LPS (TLR4) 0.1 ug/mL), 1.02 in assay [2] (setting [6]), 0.959 in assay [2] (setting [7]) and 0.978 in assay [2] (setting [8]).
`CN(C)C/C=C/C(=O)Nc1ccc(C(=O)Nc2cccc(Nc3ncc(Cl)c(-c4c[nH]c5ccccc45)n3)c2)cc1.Cl.Cl`: the “NF-kB SEAP reporter activity” value in assay [1] (setting [9]) came out at 0.142; in assay [1] (setting [10]), 0.258.
As to `CN(C)C/C=C/C(=O)Nc1ccc(C(=O)Nc2cccc(Nc3ncc(Cl)c(-c4c[nH]c5ccccc45)n3)c2)cc1.Cl.Cl` (library stock concentration (final ~1000-fold dilution): 10 mM), the “NF-kB SEAP reporter activity” value in assay [3] (agonist: LPS (TLR4) 0.1 ug/mL) turned out to be 0.242; in assay [3] (setting [6]), 0.189; in assay [3] (setting [7]), 0.0773; in assay [3] (setting [8]), 0.176.
Consider `N#Cc1ccnc(N2C(=O)CCC2C(=O)N(c2cncc(F)c2)C(C(=O)NC2CC(F)(F)C2)c2ccccc2Cl)c1` (configuration not stated) (library stock concentration (final ~1000-fold dilution): 10 mM), for which the “NF-kB SEAP reporter activity” value was determined as 1.37 in assay [2] (agonist: LPS (TLR4) 0.1 ug/mL), 1.16 in assay [2] (setting [6]), 0.753 in assay [2] (setting [7]) and 0.775 in assay [2] (setting [8]).
Take `N#Cc1ccnc(N2C(=O)CCC2C(=O)N(c2cncc(F)c2)C(C(=O)NC2CC(F)(F)C2)c2ccccc2Cl)c1` (configuration not stated): the “NF-kB SEAP reporter activity” value in assay [1] (setting [4]) is 1.14; in assay [1] (setting [5]), 1.16.
With `CCOC(=O)C1=C(COCCN)NC(C)=C(C(=O)OC)C1c1ccccc1Cl.O=S(=O)(O)c1ccccc1` (configuration not stated), the “NF-kB SEAP reporter activity” value in assay [1] (setting [9]) stood at 2.53; in assay [1] (setting [10]) it was 2.58.
Consider `CCOC(=O)C1=C(C)NC(C)=C(C(=O)OC)C1c1cccc(Cl)c1Cl` (configuration not stated), for which the “NF-kB SEAP reporter activity” value in assay [1] (setting [4]) was 1.53; in assay [1] (setting [5]) it was 0.952.
Consider `CCOC(=O)C1=C(COCCN)NC(C)=C(C(=O)OC)C1c1ccccc1Cl.O=S(=O)(O)c1ccccc1` (configuration not stated) (library stock concentration (final ~1000-fold dilution): 10 mM), for which the “NF-kB SEAP reporter activity” value in assay [3] (agonist: LPS (TLR4) 0.1 ug/mL) came out at 2.27; in assay [3] (setting [6]) it was 0.532; in assay [3] (setting [7]), 0.907; in assay [3] (setting [8]), 0.924.
For `CCCC(=O)OCOC(=O)C1=C(C)NC(C)=C(C(=O)OC)C1c1cccc(Cl)c1Cl` (configuration not stated) (library stock concentration (final ~1000-fold dilution): 10 mM), the “NF-kB SEAP reporter activity” value in assay [2] (agonist: LPS (TLR4) 0.1 ug/mL) was determined as 0.954; in assay [2] (setting [6]), 1.19; in assay [2] (setting [7]), 0.911; in assay [2] (setting [8]), 1.1.
In the case of `COC(=O)C1=C(C)NC(C)=C(C(=O)OCC(C)C)C1c1ccccc1[N+](=O)[O-]` (configuration not stated), the “NF-kB SEAP reporter activity” value came to 0.706 in assay [1] (setting [4]) and 0.773 in assay [1] (setting [5]).
In the case of `CCOC(=O)C1=C(COCCN)NC(C)=C(C(=O)OC)C1c1ccccc1Cl` (configuration not stated) (library stock concentration (final ~1000-fold dilution): 10 mM), the “NF-kB SEAP reporter activity” value was 2.23 and 2.05 in assay [3] (agonist: LPS (TLR4) 0.1 ug/mL); 0.736 and 1.01 in assay [3] (setting [6]); 0.785 and 0.751 in assay [3] (setting [7]); 0.888 and 1.41 in assay [3] (setting [8]).
As to `COC(=O)C1=C(C)NC(C)=C(C(=O)OC)C1c1ccccc1[N+](=O)[O-]` (library stock concentration (final ~1000-fold dilution): 10 mM), the “NF-kB SEAP reporter activity” value in assay [2] (agonist: LPS (TLR4) 0.1 ug/mL) worked out at 2.15; in assay [2] (setting [6]) it was 1.42; in assay [2] (setting [7]) it was 1.5; in assay [2] (setting [8]), 1.37.
On to `COC(=O)C1=C(C)NC(C)=C(C(=O)OC)C1c1ccccc1[N+](=O)[O-]`, for which the “NF-kB SEAP reporter activity” value in assay [1] (setting [4]) was determined as 1.59; in assay [1] (setting [5]) it was 1.35.
With `COC(=O)C1=C(C)NC(C)=C(C(=O)OCC(C)C)C1c1ccccc1[N+](=O)[O-]` (configuration not stated) (library stock concentration (final ~1000-fold dilution): 10 mM), the “NF-kB SEAP reporter activity” value was found to be 0.885 in assay [2] (agonist: LPS (TLR4) 0.1 ug/mL), 0.605 in assay [2] (setting [6]), 0.675 in assay [2] (setting [7]) and 0.706 in assay [2] (setting [8]).
In the same order, the values of `CCOC(=O)C1=C(C)NC(C)=C(C(=O)OC)C1c1cccc(Cl)c1Cl` (configuration not stated) (library stock concentration (final ~1000-fold dilution): 10 mM) are 0.607, 0.648, 0.408 and 0.423.
On to `CCCC(=O)OCOC(=O)C1=C(C)NC(C)=C(C(=O)OC)C1c1cccc(Cl)c1Cl` (configuration not stated), for which the “NF-kB SEAP reporter activity” value in assay [1] (setting [4]) amounted to 1.02; in assay [1] (setting [5]), 0.958.
The matching figures for `CCC1OC(=O)C(C)C(OC2CC(C)(OC)C(O)C(C)O2)C(C)C(OC2OC(C)CC(N(C)C)C2O)C(C)(OC)CC(C)C(=O)C(C)C(O)C1(C)O` (configuration not stated): 0.947 and 0.96.
With `CCC1OC(=O)C(C)C(OC2CC(C)(OC)C(O)C(C)O2)C(C)C(OC2OC(C)CC(N(C)C)C2O)C(C)(OC)CC(C)C(=O)C(C)C(O)C1(C)O` (configuration not stated) (library stock concentration (final ~1000-fold dilution): 10 mM), the “NF-kB SEAP reporter activity” value in assay [2] (agonist: LPS (TLR4) 0.1 ug/mL) was determined as 0.99; in assay [2] (setting [6]), 0.929; in assay [2] (setting [7]), 0.942; in assay [2] (setting [8]) it was 0.932.
For the compound `CC(=O)C1CCC2C3CC=C4CC(O)CCC4(C)C3CCC12C` (configuration not stated), the “NF-kB SEAP reporter activity” value in assay [1] (setting [4]) worked out at 1.07; in assay [1] (setting [5]), 1.3.
`CC(=O)C1CCC2C3CC=C4CC(O)CCC4(C)C3CCC12C` (configuration not stated) (library stock concentration (final ~1000-fold dilution): 10 mM): the “NF-kB SEAP reporter activity” value in assay [2] (agonist: LPS (TLR4) 0.1 ug/mL) came to 1.1; in assay [2] (setting [6]), 0.897; in assay [2] (setting [7]) it was 0.904; in assay [2] (setting [8]), 0.972.
Turning to `N#Cc1ccc(COCC2OC(n3c(NCc4ccc(Cl)c(Cl)c4)nc4c(N)ncnc43)C(O)C2O)cc1` (configuration not stated), the “NF-kB SEAP reporter activity” value was 0.762 in assay [1] (setting [4]) and 0.966 in assay [1] (setting [5]).
In the case of `N#Cc1ccc(COCC2OC(n3c(NCc4ccc(Cl)c(Cl)c4)nc4c(N)ncnc43)C(O)C2O)cc1` (configuration not stated) (library stock concentration (final ~1000-fold dilution): 10 mM), the “NF-kB SEAP reporter activity” value in assay [2] (agonist: LPS (TLR4) 0.1 ug/mL) is 0.934; in assay [2] (setting [6]), 1.01; in assay [2] (setting [7]), 0.742; in assay [2] (setting [8]), 0.944.
`Cc1ccc(NC(=O)Nc2cc(-c3ccccc3-c3nnn[nH]3)ccc2N(CC(C)C)CC(C)C)cc1`: the entries for the “NF-kB SEAP reporter activity” value in assay [1] (setting [9]) and in assay [1] (setting [10]) were 0.81 and 1.25, respectively.
